Laboratory results: the supplement of paper PMC3334620
The full ranking holds about 33,000 sequences; the median of “E-score (-0.5 to 0.5)” is about -0.015, and the highest 2% start at about 0.3. Only a selection was taken, and the highest values are over-represented in it overall.

Target: T1, Abf1 (UniProt P14164)
T1 sequence: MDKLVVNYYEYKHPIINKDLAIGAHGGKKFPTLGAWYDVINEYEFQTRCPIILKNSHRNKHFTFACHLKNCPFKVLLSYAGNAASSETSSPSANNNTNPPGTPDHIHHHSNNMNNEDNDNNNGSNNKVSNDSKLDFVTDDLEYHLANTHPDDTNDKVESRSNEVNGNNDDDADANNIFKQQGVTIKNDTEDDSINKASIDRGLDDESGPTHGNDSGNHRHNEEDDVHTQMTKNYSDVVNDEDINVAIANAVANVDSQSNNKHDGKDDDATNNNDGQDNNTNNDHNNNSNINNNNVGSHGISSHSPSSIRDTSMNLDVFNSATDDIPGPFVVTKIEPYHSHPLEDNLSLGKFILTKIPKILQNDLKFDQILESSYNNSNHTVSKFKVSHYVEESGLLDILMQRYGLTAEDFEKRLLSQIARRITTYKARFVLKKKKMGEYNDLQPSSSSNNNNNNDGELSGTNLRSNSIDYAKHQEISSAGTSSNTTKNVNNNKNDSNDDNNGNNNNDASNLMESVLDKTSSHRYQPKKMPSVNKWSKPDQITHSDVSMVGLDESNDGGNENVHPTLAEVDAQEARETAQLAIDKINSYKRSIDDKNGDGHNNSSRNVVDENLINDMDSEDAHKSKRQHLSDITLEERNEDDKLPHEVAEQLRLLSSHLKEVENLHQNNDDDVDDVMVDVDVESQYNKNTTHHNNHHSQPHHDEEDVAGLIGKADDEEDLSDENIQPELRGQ
Assay: PBM E-score (8-mer binding enrichment) (E-score (-0.5 to 0.5)); higher = stronger / more preferred TF binding
Settings: protein concentration: 200 nM; construct: GST-full length
Procedure, shortened: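 Universal all-10-mer Agilent arrays, double-stranded by primer extension on fresh or once-stripped slides, were probed with about 100-200 nM GST-tagged yeast transcription factors made by PURExpress. Fluorescent anti-GST detected bound protein, and masliner normalised the scans. E-scores from the Universal PBM Analysis Suite were given to each ungapped eight-base word pooled with its reverse complement.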

Sequence | PBM E-score
GAGCGATA | 0.223
AAACCGCG | -0.0683
ACAACTTA | 0.0805
AGTGGTGA | 0.131
TCTCCAAA | -0.0776
CACTATGA | -0.138
AAGACAAC | 0.0616
CTGACAAA | 0.0266
CTGACAGA | 0.0348
AATATCGC | 0.283
GAATATCA | 0.334
GAGTAAAC | -0.0509
CACGGCAA | 0.219
GAGTGCCA | -0.212
AGTGACGA | 0.422
CTTCGTAA | 0.161
CTCTCGTC | 0.011
TAGTGACA | 0.414
AGTGACTG | 0.175
CCCTACCA | 0.0127
GAACTTCC | -0.12
ATATCGGC | 0.149
AGTCGTCC | 0.142
ATCCACAA | -0.138
AACGATAA | 0.294

Sequence | PBM E-score
TCGCATAA | 0.205
CATATTAG | 0.136
TGGTACCA | -0.123
AACGACGC | 0.0599
GCTTCGGA | 0.0157
ACCCAGAA | -0.0336
AACGGCTA | 0.193
GATATCGA | 0.271
AATATCAC | 0.441
CCGTTTTA | 0.203
CTCATTAA | 0.148
CGTTCGAC | 0.122
TCACACAA | 0.0163
CTAATCAC | 0.251
CAGAGGAA | -0.148
ATTATACA | 0.0365
CTCGTGCC | -0.0761
CTATCACA | 0.199
GTTTTCTA | -0.0572
CGTTCGTC | 0.358
ATGTTAAT | -0.0223
CGATCACA | 0.161
AACGTGAG | 0.0297
GTGATGCA | 0.185
AGTTATCG | 0.223

Sequence | PBM E-score
AGGACGAA | 0.147
ATCTACGG | 0.344
AACGACAC | 0.238
ATTTTTTA | 0.193
AGTATATG | 0.0541
GACGAATA | 0.232
GGGTGCTA | -0.118
CCGTGTCA | 0.268
ACGAACGG | 0.312
AGACACGA | 0.083
TCATAGAA | 0.121
ACTCCACC | 0.032
AACGCTGT | 0.00818
CTCACCAC | -0.0754
CTCAAAAG | -0.0587
GATCACAA | 0.26
AGAAGTTG | -0.0778
GATATACC | 0.34
GCTGATGA | 0.199
AGTGGCGA | 0.0606
AGTGATAG | 0.303
AATCGTAG | 0.197
ATACGGGG | 0.172
GATATATC | 0.332
CCGTATGA | 0.408

Sequence | PBM E-score
ACGCGCCT | -0.0785
TGATATCA | 0.34
CTAAGTGC | -0.0207
CTACGTCA | 0.146
TCGATTAA | 0.0311
CATCCATA | 0.0978
ATCACGCG | 0.373
AACCAGCC | -0.0913
AAACTTCT | 0.211
ATGACAAG | 0.282
GGGGGCAA | -0.0502
GAGTGACA | 0.432
AAGGGATA | 0.0355
ATGAAGAG | 0.0548
ACGAAGAT | 0.284
CAGACGAC | 0.191
AGTCGCTC | -0.106
GCGTACGC | -0.158
AATACTTC | -0.0521
AATGATTA | 0.273
GAAGTGAA | 0.064
GTCGTAGA | 0.278
CGTGCAAA | 0.337
AGTGCGAA | -0.196
CCTCCCAG | -0.196

Sequence | PBM E-score
ATCTATTC | 0.114
CTGACTAA | 0.0088
GTGATGAA | 0.207
CGTGCAAG | 0.169
GATGATGA | 0.223
ATTTATCC | 0.317
AACTATAT | 0.205
GCGAAAGC | -0.15
GCATCGCC | -0.0959
ATAACCCA | -0.0314
CAACCTAG | -0.0549
TGATGAAA | 0.0461
GGACGTCA | 0.0888
CACGACAC | 0.296
ATAACCAT | 0.0871
TCGACGAA | 0.349
CTGGACCC | -0.279
CTCCTGAC | 0.0261
ACGACAAG | 0.215
AGGTGACA | 0.362
TAATATTA | 0.361
CATCATGG | 0.101
CTTACGAA | 0.216
GATGGGCC | -0.28
ACAAAGTC | 0.0656

Sequence | PBM E-score
CGCGGCGC | -0.00706
AATTTGCC | -0.136
TAGCCGGA | -0.117
ATATCACC | 0.438
GACAATCC | 0.0976
AGGCCTTG | -0.302
ACCACTCG | 0.187
CCATTCGG | -0.0195
ATCACCGC | 0.311
AGATGATC | 0.176
AAAGTGAA | -0.0183
AAGGCTCG | -0.0968
GGCGACAA | 0.0843
AAGGGTTA | 0.0193
ACTAGTGC | 0.104
ATCCGGGC | -0.197
CCAGTCTA | -0.227
ACGACAAT | 0.329
TTACGAAA | 0.279
CATCATGA | 0.298
TGACCGAA | 0.0507
CCGAACGG | -0.0461
CTCCCGGA | -0.117
CAATACGA | 0.281
AATGATGC | 0.196

Sequence | PBM E-score
CGTGACAA | 0.375
TCATGACA | 0.323
ATTAGTGA | 0.365
GAGGTCGC | 0.0116
TAAGATCA | 0.314
CTGTCACA | 0.138
ACAACGCC | 0.13
AGTGTGGA | -0.0464
CACGAACC | 0.185
CGGTCAGC | -0.137
ATCTGTCA | 0.212
ACGATGCG | 0.07
CACAAGAG | -0.0119
CATTCGCA | -0.1
GTGATTAA | 0.249
CGCCGTAA | 0.0647
GTCGTGCA | 0.374
ATAGTGAC | 0.35
GGTCGCAA | -0.0813
AAGCCGTA | 0.193
TCCACGAA | 0.352
GTCACTCA | 0.238
